# Measured values taken from PubChem BioAssay (NCATS).
# Assay: qHTS profiling of the MIPE4 collection as inhibitors of Plasmodium falciparum (DD2) proliferation (Rep 2) (AID 743346)
# Settings: P. falciparum Dd2 in erythrocytes, SYBR Green DNA, 72 h; at 28.5 µM unless noted
# From the text: Plasmodium falciparum is a virulent malarial parasite that kills 1-2 million people worldwide each year. Transmitted by mosquitoes, the sporozoite form of the parasite enters the blood stream to infect hepatocytes, where they become merozoites that infect red blood cells (erythrocytes). Within erythrocytes, merozoites begin a […] cycle of growth and division, after which the parasite is released to infect new red blood cells. Gametocytes, which form within erythrocytes as well, circulate in the bloodstream and are ingested by the mosquito, thereby completing the life cycle. To profile malarial isolates for differential chemical responses and to identify inhibitors of malarial growth, an assay that measures P. falciparum growth and replication within erythrocytes was employed. This assay uses a DNA binding fluorescent dye (SYBR Green) to detect parasite DNA following cell lysis. Because mature erythrocytes lack DNA, only Plasmodium-derived DNA is detected.
# The SYBR Green viability assay was adapted from a method described previously (Plouffe et al., 2008). For screening 3 ul culture medium was dispensed into 1536 well black clear bottom plates (Aurora Biotechnologies) using a Multidrop Combi (Thermo Fisher Scientific Inc.), 23 nL compounds in DMSO were added by a pin tool (Kalypsys), and 5 ul of erythrocytes infected with P. falciparum (0.3% parasitemia, 2.5% hematocrit final concentration) were added. The plates were incubated at 37 C in a humidified incubator in 5% CO2 for 72 h, and 2 ul lysis buffer (20 mM Tris HCl, 10 mM EDTA, 0.16% saponin, 1.6% triton X, 10X SYBR Green I supplied as 10,000X […] by Invitrogen) was added to each well. The plates were mixed for 25 sec with gentle shaking and incubated overnight at room temperature in the dark. The following morning, fluorescence intensity at 485(14) nm excitation and 535(25) nm emission wavelengths was measured on an EnVision (Perkin Elmer) plate reader. Plate reads were normalized relative to the control inhibitor (0.29 uM artemisinin) and vehicle (DMSO) wells present on each plate and then corrected by an algorithm using vehicle-only control plates at the beginning and end of the compound plate stack.
row,Compound,"parasite growth, % of control (lower = inhibition)"
1,Cc1onc(-c2ccccc2)c1C(=O)N[C@@H]1C(=O)N2[C@@H](C(=O)O)C(C)(C)S[C@@H]12,92.1%
2,O=C(O)CCCc1ccc(N(CCCl)CCCl)cc1,81.2%
3,CC[N+](CC)(CC)CCOc1cccc(OCC[N+](CC)(CC)CC)c1OCC[N+](CC)(CC)CC,133%
4,CN1C(=O)COc2c(C(=O)NC3CN4CCC3CC4)cc(Cl)cc21 (stereo unspecified),95.9%
5,CCC1(C)CC(=O)NC1=O (stereo unspecified),96.3%
6,COCCCOc1ccnc(CS(=O)c2nc3ccccc3[nH]2)c1C (stereo unspecified),63.9%
7,CC(C)C[C@H](CN)CC(=O)O,89%
8,CC(=O)CC(c1ccccc1)c1c(O)c2ccccc2oc1=O (stereo unspecified),69.5%
9,C[C@]12CC[C@H]3[C@@H](CC[C@@]45O[C@H]4C(O)=C(C#N)C[C@]35C)[C@H]1CC[C@H]2O,55.7%
10,CC(=O)N1CCN(c2ccc(OC[C@H]3CO[C@](Cn4ccnc4)(c4ccc(Cl)cc4Cl)O3)cc2)CC1,31%
11,CCC1(c2ccc(N)cc2)CCC(=O)NC1=O (stereo unspecified),117%
12,CN1C(=O)CCS(=O)(=O)C1c1ccc(Cl)cc1 (stereo unspecified),126%
13,CC(C)N(CCC(C(N)=O)(c1ccccc1)c1ccccn1)C(C)C (stereo unspecified),42.5%
14,C[C@]12CCC(=O)C=C1CC[C@@H]1[C@H]3CC[C@](C)(O)[C@@]3(C)CC[C@@H]12,65.8% [at 57.5 µM]
15,O=c1[nH]cnc2[nH]ncc12,153%
16,C[C@](O)(CS(=O)(=O)c1ccc(F)cc1)C(=O)Nc1ccc(C#N)c(C(F)(F)F)c1,33.5%
17,CC(C)OC(=O)OCOP(=O)(CO[C@H](C)Cn1cnc2c(N)ncnc21)OCOC(=O)OC(C)C,74.1%
18,Cn1c(=O)c2[nH]cnc2n(C)c1=O,114%
19,CC(C)[C@H](N)C(=O)OCCOCn1cnc2c(=O)[nH]c(N)nc21,136%
20,CCOC(=O)C1=C[C@@H](OC(CC)CC)[C@H](NC(C)=O)[C@@H](N)C1,101%
21,CC(NC(C)(C)C)C(=O)c1cccc(Cl)c1 (stereo unspecified),31%
22,COc1cc(OC)c(OC)cc1C=O,110%
23,O=P1(N(CCCl)CCCl)NCCCO1 (stereo unspecified),39.6%
24,Nc1ccn(C[C@@H](CO)OCP(=O)(O)O)c(=O)n1,97.9% [at 9.64 µM]
25,C[C@]12CC[C@@H]3c4ccc(OC(=O)N(CCCl)CCCl)cc4CC[C@H]3[C@@H]1CC[C@@H]2OP(=O)(O)O,86.3%
26,CC(C)c1cccc(C(C)C)c1O,85.1%
